Compound activity deposited in PubChem by several laboratories.
CYP2C19 activ = cytochrome P450 2C19 (human) activation | P33261 | recombinant CYP2C19, luciferin-H EGE luminescence; hits give high values; 0 = fully inhibited enzyme, 1 = untreated enzyme | activation factor at 5 µM | 96,000 tested, under 10 active | AID 1025;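 active = activation factor of at least 2 at 5 µM in the primary screen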;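 also: 0 = wells with 2.5 mM tranylcypromine and 1 = vehicle-only wells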
Target sequence (P33261 whole entry, looked up): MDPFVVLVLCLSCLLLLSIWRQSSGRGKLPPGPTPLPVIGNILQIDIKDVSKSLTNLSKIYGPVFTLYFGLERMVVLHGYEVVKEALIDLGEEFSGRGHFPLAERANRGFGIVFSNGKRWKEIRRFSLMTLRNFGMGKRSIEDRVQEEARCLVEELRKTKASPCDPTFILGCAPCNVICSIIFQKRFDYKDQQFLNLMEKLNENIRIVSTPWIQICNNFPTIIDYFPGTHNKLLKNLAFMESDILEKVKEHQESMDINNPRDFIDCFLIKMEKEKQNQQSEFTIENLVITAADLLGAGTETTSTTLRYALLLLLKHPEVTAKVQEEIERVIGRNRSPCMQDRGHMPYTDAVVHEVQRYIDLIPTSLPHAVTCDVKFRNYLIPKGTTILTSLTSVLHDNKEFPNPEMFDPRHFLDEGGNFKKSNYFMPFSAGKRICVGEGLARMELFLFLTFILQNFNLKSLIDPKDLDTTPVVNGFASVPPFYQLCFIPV
E-sel TNF inh = TNF alpha driven E-selectin expression inhibition | HUVEC TNFa-induced E-selectin immunofluorescence, high content | inhibition, % at 2 µM | hit rate 0.71% among 120,000 | AID 1246;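 active = inhibition above the batch mean plus 3 SD, and confirmed as a hit on visual image review, cut at about 43% in these data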;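 also: 0% = TNF-stimulated DMSO wells and 100% = unstimulated control wells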
CYP2C9 inh = blocks human cytochrome P450 2C9. P11712. CYP2C9 Supersomes, luciferin-H conversion, luminescence. inhibition, % at 5 µM. hit rate 20% among 96,000. AID 777;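 active = blocking of liver enzyme CYP2C9 beyond about 50% at 5 µM, limit read from the data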
F-actin modifier = modifiers of cytoskeleton assembly; HUVEC TNFa F-actin phalloidin imaging, high content; inhibition, % at 2 µM; hit rate 0.18% among 91,000; AID 836;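 active = inhibition above the batch mean plus 3 SD and confirmed as a hit by visual image inspection, cut at about 30% in these data, passing the limit was not always enough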
CYP2C9 act = activators of human CYP2C9; hit rate 1.4% among 96,000; activation factor at 5 µM; recombinant CYP2C9, luciferin-H conversion, luminescence; hits give high values; factor 1 = untreated enzyme, 0 = blocked; AID 1024;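 active = activation factor of 2 or more for CYP2C9 at a 5 µM dose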;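 also: 0 = sulfaphenazole-blocked wells and 1 = vehicle-only wells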
CYP2C19 inhib = human CYP2C19 inhibition; P33261; CYP2C19 Supersomes, luciferin-H EGE luminescence, 30 min; inhibition, % at 5 µM; hit rate 21% among 96,000; AID 778;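 active = CYP2C19 inhibition above a set limit at 5 µM in the primary screen, cut at about 50% in these data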;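 also: plate controls were negative control wells for no effect and 2.5 mM tranylcypromine positive control for full effect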
Starred values were filed as active, the others as inactive. Most compounds without a hit are left out; they make up all but 22% or so of the library.

Screening Cc1ccc(Nc2nnc(SCC(=O)Nc3cccc(S(=O)(=O)NC4=NCCCCC4)c3)s2)c(C)c1 returned E-sel TNF inh -5.4.
CC(=O)Nc1cccc(-c2nnc(SCC(=O)N3CCCCC3)n2C)c1 was read as E-sel TNF inh -23.0.
Cc1cc(C)nc(SCNC(=O)c2ccccc2)n1 was read as E-sel TNF inh -20.4 and F-actin modifier 6.5.
COc1ccc(/C=C(\C#N)C(=O)c2c(C)[nH]c3ccccc23)cc1OC was read as E-sel TNF inh 6.2.
CNc1nc(Oc2ccc(C(=O)OC)cc2)nc(SC)n1 was read as E-sel TNF inh -9.5 and F-actin modifier -3.0.
`COc1cccc(S(=O)(=O)NCc2ccc3c(c2)OCO3)c1` gave CYP2C19 activ 0, E-sel TNF inh 1.5, CYP2C9 inh 91.4*, F-actin modifier -11.5, CYP2C9 act 0.1 and CYP2C19 inhib 100.3*.
Screening CCC12CN3CC(CC)(CN(C1)C3c1c(O)ccc3ccccc13)C2=O (configuration not stated) returned CYP2C19 activ 0.5, E-sel TNF inh -40.1, CYP2C9 inh 13.5, F-actin modifier 2.3, CYP2C9 act 0.9 and CYP2C19 inhib 53.7*.
Screening CCOC(=O)C1=C(c2ccccc2)NC(=O)NC1c1ccc(O)c(OCC)c1 (configuration not stated) returned E-sel TNF inh -2.9.
N#C/C(=C\c1cn(Cc2ccccc2C#N)c2ccccc12)C(=O)NCc1cccs1 was read as CYP2C19 activ 0.8, E-sel TNF inh -15.9, CYP2C9 inh 60.3*, F-actin modifier 20.0, CYP2C9 act 0.4 and CYP2C19 inhib 16.0.
Screening COc1ccccc1C1C=C(c2ccc(C)cc2)Nc2nnnn21 (configuration not stated) returned CYP2C19 activ 0.1, E-sel TNF inh -4.0, CYP2C9 inh 70.8*, F-actin modifier -12.8, CYP2C9 act 0.3 and CYP2C19 inhib 85.2*.
Screening Clc1ccc(-c2nc3cnccn3c2Nc2ccc3c(c2)OCO3)cc1 returned CYP2C19 activ 0.1, CYP2C9 inh 81.6*, F-actin modifier 9.8, CYP2C9 act 0.2 and CYP2C19 inhib 87.4*.
CCOC(=O)N1CCN(C(=O)Cc2ccc(C)cc2)CC1 was read as CYP2C19 activ 0.8, E-sel TNF inh -7.2, CYP2C9 inh 44.6, F-actin modifier -6.5, CYP2C9 act 0.6 and CYP2C19 inhib 23.7.
`O=C(Nc1ccccc1C(=O)N/N=C/c1ccco1)c1ccc(F)cc1` gave E-sel TNF inh 94.1*.
For CCc1nc2ccccc2c(=O)n1NC(=O)c1c(O)c2ccccc2[nH]c1=O the results were CYP2C19 activ 1.2, CYP2C9 inh -8.7, CYP2C9 act 1.1 and CYP2C19 inhib -22.0.
O=C(O)c1ccc(NS(=O)(=O)c2ccc3c(c2)OCCO3)cc1 was read as CYP2C19 activ 1.2, CYP2C9 inh -18.9, F-actin modifier 5.6, CYP2C9 act 1.2 and CYP2C19 inhib -16.7.
For Cc1ccc(NCCC(=O)c2cccc([N+](=O)[O-])c2)cc1 the results were CYP2C19 activ 0.1, E-sel TNF inh -7.5, CYP2C9 inh 36.3, F-actin modifier -46.7, CYP2C9 act 0.6 and CYP2C19 inhib 94.4*.
`N/C(=N\NC(=O)c1ccccc1)c1cc2ccccc2oc1=O` gave E-sel TNF inh -24.5.
CCSc1nnc(NC(=O)CSc2nccn2-c2cccc(C)c2)s1 was read as CYP2C19 activ 0.7, E-sel TNF inh 5.0, CYP2C9 inh 63.1*, F-actin modifier 5.5, CYP2C9 act 0.4 and CYP2C19 inhib 33.0.
CCOc1cc(NC(=S)NCCCN2CCOCC2)c(OCC)cc1NC(=O)C1CC1 was read as E-sel TNF inh 5.1.
`COc1ccc(C)cc1NC(=O)CN1CCN(c2ccccc2F)CC1` gave CYP2C19 activ 0.3, E-sel TNF inh -12.5, CYP2C9 inh 34.4, CYP2C9 act 0.7 and CYP2C19 inhib 69.7*.
For O=C(N1CCOCC1)C12CC3CC(C1)CC(c1ccccc1)(C3)C2 the results were CYP2C19 activ 0.5, E-sel TNF inh 14.7, CYP2C9 inh 36.9, F-actin modifier -1.6, CYP2C9 act 0.6 and CYP2C19 inhib 45.3.
For CNC(=O)/C(C#N)=C/c1ccc(-c2ccc(Cl)cc2)o1 the results were E-sel TNF inh -25.2.
Cc1c(N=C2SCC(=O)N2/N=C/c2ccccc2Cl)c(=O)n(-c2ccccc2)n1C was read as CYP2C19 activ 0.9, E-sel TNF inh -8.2, CYP2C9 inh -17.4, F-actin modifier 1.1, CYP2C9 act 1.2 and CYP2C19 inhib 7.2.
Screening COc1ccc(CNc2oc(-c3ccccc3)nc2C#N)cc1 returned CYP2C19 activ 0.7, E-sel TNF inh -25.0, CYP2C9 inh 83.6*, CYP2C9 act 0.2 and CYP2C19 inhib 27.1.
N#CCCN(C1CCCCC1)S(=O)(=O)c1cccc2nsnc12 was read as E-sel TNF inh 0.4.
CCOc1ccccc1N1CC(O)=C(c2nc3ccccc3s2)C1=N was read as CYP2C19 activ 0.4, E-sel TNF inh 1.5, CYP2C9 inh 57.8*, F-actin modifier 21.5, CYP2C9 act 0.4 and CYP2C19 inhib 59.1*.
For Cc1ccc(S(=O)(=O)NCC2CCC(C(=O)NCc3ccco3)CC2)cc1 (configuration not stated) the results were CYP2C19 activ 0.5, E-sel TNF inh -12.9, CYP2C9 inh 45.9, F-actin modifier 17.8, CYP2C9 act 0.5 and CYP2C19 inhib 53.5*.
For COc1cccc(-c2cc(C(F)(F)F)n3ncc(C(=O)NCC4CCCO4)c3n2)c1 (configuration not stated) the results were CYP2C19 activ 0.5, CYP2C9 inh 54.8*, F-actin modifier -5.2, CYP2C9 act 0.5 and CYP2C19 inhib 46.5.
For COc1ccc(C(=O)NCC(=O)OCC(=O)Nc2cc(OC)ccc2OC)cc1 the results were CYP2C19 activ 0.3, E-sel TNF inh -25.1, CYP2C9 inh 49.3, F-actin modifier 18.6, CYP2C9 act 0.5 and CYP2C19 inhib 70.6*.
Screening CN1CCN(C(=O)c2ccc(CSc3nc4ccncc4n3Cc3ccc(F)cc3)cc2)CC1 returned E-sel TNF inh -7.6.
